# High-throughput results deposited in PubChem BioAssay by National Center for Advancing Translational Sciences (NCATS).
# TRb SRC2 PPI – TRbeta-SRC2 interaction inhibition; P10828; TRbeta-SRC2 peptide binding, fluorescence polarization; receptor liganded with 1 µM T3; Potency, µM (highest dose often 106 µM), for inactives: at the highest dose activity change, negative = inhibition, hits mostly inhibitors; 280,000 compounds, 0.065% hits; AID 1469;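 further: potency means the concentration at half of the fitted maximal effect; plate controls were bound peptide for no effect and peptide without receptor for full effect; nearly all actives have a fitted effect of over 50% in size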
# Target sequence (P10828 whole entry, looked up): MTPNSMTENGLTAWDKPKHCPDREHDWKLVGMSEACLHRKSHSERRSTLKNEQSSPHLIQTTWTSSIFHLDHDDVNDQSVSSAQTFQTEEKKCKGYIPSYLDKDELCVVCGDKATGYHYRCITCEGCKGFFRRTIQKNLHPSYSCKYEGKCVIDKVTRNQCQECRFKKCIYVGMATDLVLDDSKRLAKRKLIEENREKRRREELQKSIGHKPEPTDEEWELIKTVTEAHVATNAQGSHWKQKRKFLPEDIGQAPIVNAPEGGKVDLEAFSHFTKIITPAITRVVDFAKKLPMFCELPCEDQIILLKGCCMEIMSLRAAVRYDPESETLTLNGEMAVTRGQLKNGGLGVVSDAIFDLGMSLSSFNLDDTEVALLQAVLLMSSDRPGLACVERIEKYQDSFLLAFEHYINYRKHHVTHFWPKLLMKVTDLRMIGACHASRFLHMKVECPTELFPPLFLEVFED
#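 Quantitative HTS by FP: 0.6 uM TRb LBD, 20 nM labeled SRC2 20-mer, 1 uM T3, 5% DMSO; 5 hr ambient incubation; % activity per concentration and potencies from concentration series.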
# TR SRC2 fluor cs – Texas Red fluorescence interference in TRb-SRC2 counter-screen; TRb/SRC2 Texas Red total fluorescence interference; Potency, µM (doses to about 106 µM), inactives show top-dose fluorescence change, negative = quenching; 280,000 compounds, 0.29% hits; active means well fitted curve in either direction with a large enough effect; inconclusive means small, poorly fitted or top-dose-only effect; further: potency means the concentration at half of the fitted maximal effect; on the % scale 0 is the no-effect control and ±100 the full control effect
#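 Flags fluorescent or light-absorbing compounds by total fluorescence, S + 2P, at 555 nm excitation and 632 nm emission. Mixture: 20 nM Texas Red SRC2 peptide, 0.6 uM human TRb LBD, 1 uM T3, 5% DMSO; compound exposure 5 h at ambient temperature.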
# CBFb-RUNX1 inh – CBF-beta/RUNX1 interaction disruption; AlphaScreen CBFb-His/RUNX1-biotin binding, biochemical; Potency, µM (doses to about 59.8 µM), for the others: at the top dose activity, negative = inhibition, hits mostly inhibitors; 230,000 tested, under 10 active; AID 1477; further: % of control where 0% means no effect
#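 CBFb-His/RUNX1-biotin, 30 nM each, preincubated 20 min RT; compound 15 min RT; Ni + streptavidin beads 50 ng each, 90 min RT; AlphaScreen read.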
# Eya2 phos inh – blocks the phosphatase activity of human Eya2. O00167. recombinant Eya2, OMFP fluorescence dephosphorylation (OMFP is methylfluorescein phosphate). Potency, µM (doses to about 76.9 µM), for the others: top-dose activity, negative = inhibition, usual class: inhibitors. 330,000 compounds, 0.006% hits; further: potency means the concentration at half of the fitted maximal effect; on the % scale 0 is the no-effect control and ±100 the full control effect
#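 Eya2 (0.2 uM) preincubated 10 min at ambient with compound, then OMFP substrate added at 50 uM; 10 min reaction in 50 mM HEPES pH 7.5, 50 mM NaCl, 5 uM MgCl2, 0.05% BSA, 1 mM DTT. Fluorescence read at Ex 485/Em 525 nm.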
# TSHR antag – antagonists of human thyroid stimulating hormone receptor. 330,000 compounds, 0.2% hits. activity change, negative = inhibition, % at 11.5 µM. TSHR-expressing cells, TSH-stimulated cAMP HTRF, 2 h; active compounds read low. P16473. AID 504810;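 active means activity change below a set negative limit, meaning inhibition stronger than a set level, cut at about -70% in these data; inconclusive means activity change between two set negative limits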; further: on the % scale 0 is the no-effect control and ±100 the full control effect
#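 Read-out is FRET at 665 nm (cryptate excitation 337 nm) from a cryptate-tagged anti-cAMP antibody, competed by cell cAMP against cAMP-d2. Compounds are tested on freshly harvested TSHR cells challenged with 4nM TSH (EC80) for 2 hours at 37 deg C.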
# USP2a inh – inhibitors of human ubiquitin-specific protease USP2a | AID 463254 | 330,000 compounds, 0.01% hits | Potency, µM (doses to about 38.3 µM), for inactives: at the top dose activity change, negative = inhibition, hits mostly inhibitors | USP2 core, Ub-CHOP2 coupled fluorogenic reporter, 485/531 | O75604;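 further: potency means the concentration at half of the fitted maximal effect; plate controls were DMSO wells for no effect and full inhibition by NEM control for full effect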
#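 Cell-free coupled assay: 10nM USP2 core preincubated 30min RT with compound in Tris-HCl pH 8.0/CaCl2/CHAPS buffer, then 25nM Ub-CHOP2 and 25nM reporter substrate; fluorescence (Ex 485/Em 531) read after 60min RT, normalized to NEM inhibition, concentration-response curves fitted.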
# The depositor's hits bear a star; u = inconclusive; x = no result shown; [ ] = dose if it differs, or a comment. A selection: hits, their analogues and other compounds. The true share with any hit is near 0.38%. Unless noted, the call rests on the fitted dose curve; in most records, active means well fitted curve in the direction sought with a large enough effect; inconclusive means small, poorly fitted or top-dose-only effect, or another doubt; inactive means no such curve, though single readings can be large; an effect the other way counts as inactive or inconclusive.
SMILES,TRb SRC2 PPI,TR SRC2 fluor cs,CBFb-RUNX1 inh,Eya2 phos inh,TSHR antag,USP2a inh
NN(c1ccccc1)c1ccccc1,-2%[201 µM],0%[201 µM],x,x,x,x
CC[C@@H](C)[C@H]1O[C@]2(CC[C@H]1C)C[C@@H]1C[C@@H](CC=C(C)[C@@H](O[C@H]3C[C@H](OC)[C@@H](O[C@H]4C[C@H](OC)[C@@H](O)[C@H](C)O4)[C@H](C)O3)[C@@H](C)C=CC=C3CO[C@@H]4[C@H](O)C(C)=C[C@@H](C(=O)O1)[C@]34O)O2,x,x,x,-19%,-18,x
CCC(C(=O)Nc1cccc(-c2cn3cccnc3n2)c1)c1ccccc1 (stereo not given),-8%,-3%,x,x,x,x
CN(Cc1ccccc1)S(=O)(=O)c1ccc(OCC(=O)NCc2ccccn2)cc1,x,x,x,-9%,-104*,2%
CCOC(=O)[C@H](C)Oc1ccc(Oc2nc3ccc(Cl)cc3o2)cc1,5%[201 µM],-1%[201 µM],x,x,x,x
C#CCOCCOCCOCCNc1nc(N2CCN(C(=O)CCCCCCCCCCNC(=O)[C@H]([C@@H](C)CC)n3cc(CCCCCN)nn3)CC2)nc(N2CCN(C(=O)CCCCCCCCCCNC(=O)[C@@H]([C@H](C)O)n3cc(C)nn3)CC2)n1,x,x,x,28µM*,-10,10µM*
CC(C)(C)C(=O)NC(=S)NNC(=O)c1sc2ccccc2c1Cl,-7%,-3%,3%,-12%,-94*,-3%
O=C(Nc1nnc(S(=O)(=O)N2CCCCC2)s1)c1ccc(F)cc1,-12%,100µM*[quencher],x,x,x,x
CCN(CC)c1ccc(NC(=O)C(NS(=O)(=O)c2cccs2)C(C)C)c(C)c1 (stereo not given),-18%[53 µM],4.5µM*[quencher],x,x,x,x
Cc1cc(NC(=O)CSc2cc(Cl)ccc2Cl)n(-c2ccccc2)n1,-23%[53 µM],32µM*[quencher],-4%,-3%,42,-1%
COc1ccc(C2CC(=O)N3CN(c4ccccc4F)CSC3=C2C#N)cc1OC (stereo not given),2%,-9%,-8%,-1%,0,4.5µM*
O=C(NCCC1=CCCCC1)C(=O)NCC1OCCCN1S(=O)(=O)c1ccccc1 (stereo not given),3%[53 µM],-1%[53 µM],-8%,1%,-90*,1%
COc1ccc(S(=O)(=O)Nc2ccc(C)cc2)cc1N(C)S(=O)(=O)c1ccc(Cl)cc1,11%,0%,-25%,-1%,-91*,-4%
CCOC(=O)c1cc(-c2ccc(F)cc2)n(CCC(=O)NCc2ccc(C)cc2)c1C,2%,0%,x,x,x,x
Cc1ccc(CNS(=O)(=O)c2ccc(CN3C(=O)c4cccnc4C3=O)s2)o1,x,x,x,14%,-89*,1%
COc1ccc(CNC(=O)Cn2ncc3c4ccccc4n(Cc4cccc(Cl)c4)c3c2=O)cc1,0%,-2%,x,x,x,x
OCC(CO)(CO)COCC(CO)(CO)CO,1%[201 µM],4%[201 µM],x,x,x,x
N#C/C(=C\Nc1ccc2cn[nH]c2c1)c1nc(-c2ccc(Cl)cc2)cs1,71µM*,u,1%,-1%,9,-1%
COCCNC(=O)Nc1cc(C(=O)NCc2ccc(C(C)C)cc2)ccc1N1CCCC1,-3%,0%,x,x,x,x
O=C(/C=C/C#Cc1cccc(NS(=O)(=O)c2ccccc2)c1)NO,-5%,u,4%,x,x,x
CC(=O)[C@]1(O)Cc2c(O)c3c(c(O)c2[C@@H](O[C@H]2C[C@H](N)[C@H](O)[C@H](C)O2)C1)C(=O)c1c(O)cccc1C3=O,22µM*,45µM*[fluorescent],-22%,x,x,x
COc1ccc(NC(=O)c2cn3c4c(ccc(Cl)c4c2=O)OC(C)C3)cc1OC (stereo not given),-18%,25µM*[quencher],x,x,x,x
O=C(NCCc1ccccc1)c1nnc(Cc2cccc(F)c2)o1,-23%,0.0056µM*[quencher],x,x,x,x
C/C(=N\NC(=O)c1ccc(C)cc1C)c1ccc2c(c1)OCO2,2%,0%,0%,3%,6,0%
Cc1ccc(Cl)cc1N1CCN(C(=O)c2cccn2-c2nnc(N3CCCC3)s2)CC1,5%,1%,x,x,x,x
SMILES,TRb SRC2 PPI,TR SRC2 fluor cs,CBFb-RUNX1 inh,Eya2 phos inh,TSHR antag,USP2a inh
COc1cccc(Cn2ncc3c4sc(Br)cc4n(C)c3c2=O)c1,x,x,x,-13%,3,-1%
Cc1ccc(C)c(S(=O)(=O)N2CCCOC2CNC(=O)C(=O)NCCC2=CCCCC2)c1 (stereo not given),-4%,-3%,9%,5%,u,0%
CCCCCCCC(=O)OC,6%[201 µM],-3%[201 µM],x,x,x,x
Cc1cc(C)c(NC(=O)COC(=O)c2cccc3c2C(=O)c2ccccc2C3=O)c(C)c1,-3%,-3%,u,7%,-7,0%
O=C(O)CCSc1nc2ccccc2n1Cc1ccccc1,x,x,x,21%,-117*,0%
COc1cccc(N2CCN(c3ncnc4c3[nH]c3ccc(F)cc34)CC2C)c1 (stereo not given),8%,-7%,u,1%,-105*,3%
O=C(Nc1nnc(S(=O)(=O)N2CCCC2)s1)c1ccc(F)cc1,-1%,1%,x,x,x,x
O=C(O)/C=C/C(=O)Nc1ccc(OC(F)(F)F)cc1Br,32µM*,-8%,15%,10%,11,-1%
CC1(c2ccccc2)CC(C)(C)N(C(N)=O)c2ccccc21 (stereo not given),x,x,x,-10%,68,-4%
Cc1ccc2oc3c(c(=O)c2c1)C(c1ccc(O)cc1)N(CCCN(C)C)C3=O (stereo not given),-18%,5.6e-05µM*[quencher],x,x,x,x
CCCCCCCCCCCC[N+](C)(C)C,8%[201 µM],-2%[201 µM],x,x,x,x
C=CCN1C(=O)/C(=C\C=C2\N(C)c3ccccc3C2(C)C)SC1=S,13%,u,-5%,1%,2,6%
COC(=O)c1ccc(NC(=O)C(=O)NCCc2csc(-c3ccc(C(F)(F)F)cc3)n2)cc1,-6%,3%,x,x,x,x
CCCn1nc([N+](=O)[O-])c(C(C#N)c2nc3ccccc3s2)c(Cl)c1=O (stereo not given),-6%,u,u,-7%,-76*,-10%
CCCCc1cc(=O)oc2cc(C)c3c(C(C)(C)C)coc3c12,-5%,100µM*[quencher],x,x,x,x
CCCCCCCC[Si](OCC)(OCC)OCC,8%[201 µM],0%[201 µM],x,x,x,x
CN(C)CCOCCP(=O)(c1ccccc1)c1ccccc1,-7%,-3%,4%,4%,21,10µM*
Cc1nc(N=Nc2cc(S(=O)(=O)O)c3cc([N+](=O)[O-])cc(S(=O)(=O)O)c3c2)c(COP(=O)(O)O)c(C=O)c1O,11%,28µM*[quencher],-25%[21.7 µM],6%,-13,x
CCCCCCC(O)CCCCCCCCCCC(=O)OC (stereo not given),0%[201 µM],2%[201 µM],x,x,x,x
Cc1c(C2=CCN(S(=O)(=O)c3ccc(Br)cc3)CC2)c2ccccc2n1C,u,28µM*[fluorescent],-3%,3%,-9,-1%
COc1ccc(-c2noc(CCC(=O)Nc3ccccc3Cl)n2)cc1OC,-28%[53 µM],0.004µM*[quencher],x,x,x,x
Cc1cc(Cc2cc(C)cc(C(C)(C)C)c2O)c(O)c(C(C)(C)C)c1,1%[201 µM],2%[201 µM],x,x,x,x
